# Results taken from the supplement of paper PMC10849652.
# The full data set covers some 7,900 targets. This sample favours those with a hit. About 0.6% of all pairs of compound and target were hits. Values without a mark were called inactive.
# Experiments:
# Assay in all cases: log2 fold change, soluble protein after heating vs DMSO (PISA); higher = thermal stabilisation; K562 cells, 10 uM, 30 min; active = over 0.2 and 3.5 SD of the protein, either way, in both replicates (recomputed)
# [1] = compound: C#Cc1cccc(Nc2ncnc3cc(OCCOC)c(OCCOC)cc23)c1 [erlotinib]
# Outline: (§1)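 Values are thermal stability changes relative to control samples and are taken from duplicates. They are stated as log2 fold changes. Before quantification by TMTpro 16plex LC-MS/MS with equalised channel sums, K562 cells at 2×10^6 cells/mL were treated with 10 μM compound for 30 min, heated in aliquots for 3 min across 48°C-58°C, pooled, extracted in PBS with 0.5% NP-40 at 4°C, and centrifuged at 21,000xg for 90 min to give the soluble supernatant.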
# [2] = compound: C/C(=N\NC(=O)C1=CC(=CC=C1)S(=O)(=O)N2CCOCC2)/C3=C(C=CC(=C3)Cl)O
# Outline: as §1
# [3] = compound: C1=CC(=C(C=C1Cl)C2=NC3=NC=CN=C3C(=N2)NC4=CC=NC=C4)F
# Outline: as §1
# [4] = compound: C1=CC(=CC=C1C2=NC3=C(N2)C=C(C=C3)C(=O)N)OC4=CC=C(C=C4)Cl
# Outline: as §1
# [5] = compound: C1=CC2=C(C=CC(=C2)/C=C\3/C(=O)NC(=NCC4=CC=CS4)S3)N=C1
# Outline: as §1
# [6] = compound: C1=CC=C(C=C1)C2=NC(=C(N2)C3=CC=NC=C3)C4=CC(=C(C=C4)Cl)O
# Outline: as §1
# [7] = compound: C1=CC=C2C(=C1)C3=NNC4=CC=CC(=C43)C2=O
# Outline: as §1
# [8] = compound: C1CCN(C1)C(=O)NC2=CC=CC(=C2)NC3=NC=C(C(=N3)NCCC4=CN=CN4)Br
# Outline: as §1
# [9] = compound: C1CN(CCC1(CC2=CC=C(C=C2)Cl)N)C3=NC=NC4=C3C=CN4
# Outline: as §1
# [10] = compound: C1=CC2=NC=CN=C2C=C1/C=C/3\C(=O)NC(=O)S3
# Outline: as §1
# UniProt P51668, sequence (P51668 whole entry, looked up): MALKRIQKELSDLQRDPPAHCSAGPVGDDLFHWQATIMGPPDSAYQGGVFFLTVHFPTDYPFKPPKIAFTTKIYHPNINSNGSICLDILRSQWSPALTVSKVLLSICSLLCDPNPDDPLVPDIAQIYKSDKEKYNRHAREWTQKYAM
# UniProt Q9NX01, sequence (Q9NX01 whole entry, looked up): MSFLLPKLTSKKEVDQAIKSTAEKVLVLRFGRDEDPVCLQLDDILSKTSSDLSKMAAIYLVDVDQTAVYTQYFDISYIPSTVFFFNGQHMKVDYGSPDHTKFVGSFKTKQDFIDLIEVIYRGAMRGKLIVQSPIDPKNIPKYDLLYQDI
# UniProt O00124, sequence (O00124 whole entry, looked up): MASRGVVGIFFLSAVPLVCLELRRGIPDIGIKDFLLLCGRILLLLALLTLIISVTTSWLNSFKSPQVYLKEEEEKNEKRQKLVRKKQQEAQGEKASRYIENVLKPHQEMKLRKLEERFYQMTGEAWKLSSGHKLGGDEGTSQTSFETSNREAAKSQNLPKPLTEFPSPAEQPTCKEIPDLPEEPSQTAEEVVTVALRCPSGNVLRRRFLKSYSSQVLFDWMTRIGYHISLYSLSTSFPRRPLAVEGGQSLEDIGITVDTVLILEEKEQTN
# UniProt Q6ZVM7, sequence (Q6ZVM7 whole entry, looked up): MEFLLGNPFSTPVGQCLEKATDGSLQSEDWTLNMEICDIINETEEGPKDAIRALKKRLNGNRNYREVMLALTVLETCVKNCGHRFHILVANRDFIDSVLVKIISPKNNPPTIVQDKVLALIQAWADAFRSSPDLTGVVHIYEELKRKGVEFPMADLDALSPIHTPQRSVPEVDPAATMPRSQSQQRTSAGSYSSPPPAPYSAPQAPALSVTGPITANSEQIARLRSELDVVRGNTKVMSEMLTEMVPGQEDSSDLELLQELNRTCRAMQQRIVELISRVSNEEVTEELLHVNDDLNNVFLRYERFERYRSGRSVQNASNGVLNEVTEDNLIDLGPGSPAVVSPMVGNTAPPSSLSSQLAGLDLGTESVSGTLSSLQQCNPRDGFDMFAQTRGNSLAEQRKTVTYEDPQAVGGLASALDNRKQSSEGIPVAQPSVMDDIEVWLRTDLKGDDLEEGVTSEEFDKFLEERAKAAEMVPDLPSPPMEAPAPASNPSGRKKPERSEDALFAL
# UniProt Q8IWA0, sequence (Q8IWA0 whole entry, looked up): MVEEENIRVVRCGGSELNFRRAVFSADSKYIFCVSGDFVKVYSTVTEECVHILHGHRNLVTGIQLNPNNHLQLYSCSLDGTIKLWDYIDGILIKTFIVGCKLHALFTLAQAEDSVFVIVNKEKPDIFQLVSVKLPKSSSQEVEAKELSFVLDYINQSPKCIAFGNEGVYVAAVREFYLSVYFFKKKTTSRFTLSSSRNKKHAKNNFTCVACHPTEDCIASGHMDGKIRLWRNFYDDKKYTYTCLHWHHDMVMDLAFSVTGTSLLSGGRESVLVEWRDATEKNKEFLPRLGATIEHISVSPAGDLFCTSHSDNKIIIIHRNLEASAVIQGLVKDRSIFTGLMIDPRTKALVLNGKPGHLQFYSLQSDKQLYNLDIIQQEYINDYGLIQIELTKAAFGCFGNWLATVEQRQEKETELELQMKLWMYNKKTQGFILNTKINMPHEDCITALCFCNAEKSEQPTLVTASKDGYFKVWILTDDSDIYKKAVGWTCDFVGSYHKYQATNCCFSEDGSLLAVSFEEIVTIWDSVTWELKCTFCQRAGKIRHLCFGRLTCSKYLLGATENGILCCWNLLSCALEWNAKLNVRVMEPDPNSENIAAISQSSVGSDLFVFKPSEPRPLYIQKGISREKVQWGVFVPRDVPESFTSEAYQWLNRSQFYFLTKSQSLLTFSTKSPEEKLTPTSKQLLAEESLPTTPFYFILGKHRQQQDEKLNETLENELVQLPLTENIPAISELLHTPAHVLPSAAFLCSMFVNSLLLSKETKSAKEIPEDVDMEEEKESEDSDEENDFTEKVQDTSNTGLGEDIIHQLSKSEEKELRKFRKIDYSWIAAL
# UniProt Q9NVA4, sequence (Q9NVA4 whole entry, looked up): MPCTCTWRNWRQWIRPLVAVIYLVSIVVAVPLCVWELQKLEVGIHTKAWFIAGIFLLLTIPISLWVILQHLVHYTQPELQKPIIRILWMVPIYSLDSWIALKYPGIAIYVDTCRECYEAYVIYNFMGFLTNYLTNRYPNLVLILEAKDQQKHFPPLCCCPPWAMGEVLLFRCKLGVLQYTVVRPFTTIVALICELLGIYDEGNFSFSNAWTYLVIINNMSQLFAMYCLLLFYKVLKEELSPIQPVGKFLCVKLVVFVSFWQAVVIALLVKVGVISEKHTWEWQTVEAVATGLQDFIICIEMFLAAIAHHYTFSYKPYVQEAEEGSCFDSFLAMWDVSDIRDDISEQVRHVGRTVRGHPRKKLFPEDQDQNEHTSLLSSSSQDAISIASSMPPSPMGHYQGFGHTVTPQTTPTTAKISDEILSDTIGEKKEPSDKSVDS
# UniProt Q86UV5, sequence (Q86UV5 whole entry, looked up): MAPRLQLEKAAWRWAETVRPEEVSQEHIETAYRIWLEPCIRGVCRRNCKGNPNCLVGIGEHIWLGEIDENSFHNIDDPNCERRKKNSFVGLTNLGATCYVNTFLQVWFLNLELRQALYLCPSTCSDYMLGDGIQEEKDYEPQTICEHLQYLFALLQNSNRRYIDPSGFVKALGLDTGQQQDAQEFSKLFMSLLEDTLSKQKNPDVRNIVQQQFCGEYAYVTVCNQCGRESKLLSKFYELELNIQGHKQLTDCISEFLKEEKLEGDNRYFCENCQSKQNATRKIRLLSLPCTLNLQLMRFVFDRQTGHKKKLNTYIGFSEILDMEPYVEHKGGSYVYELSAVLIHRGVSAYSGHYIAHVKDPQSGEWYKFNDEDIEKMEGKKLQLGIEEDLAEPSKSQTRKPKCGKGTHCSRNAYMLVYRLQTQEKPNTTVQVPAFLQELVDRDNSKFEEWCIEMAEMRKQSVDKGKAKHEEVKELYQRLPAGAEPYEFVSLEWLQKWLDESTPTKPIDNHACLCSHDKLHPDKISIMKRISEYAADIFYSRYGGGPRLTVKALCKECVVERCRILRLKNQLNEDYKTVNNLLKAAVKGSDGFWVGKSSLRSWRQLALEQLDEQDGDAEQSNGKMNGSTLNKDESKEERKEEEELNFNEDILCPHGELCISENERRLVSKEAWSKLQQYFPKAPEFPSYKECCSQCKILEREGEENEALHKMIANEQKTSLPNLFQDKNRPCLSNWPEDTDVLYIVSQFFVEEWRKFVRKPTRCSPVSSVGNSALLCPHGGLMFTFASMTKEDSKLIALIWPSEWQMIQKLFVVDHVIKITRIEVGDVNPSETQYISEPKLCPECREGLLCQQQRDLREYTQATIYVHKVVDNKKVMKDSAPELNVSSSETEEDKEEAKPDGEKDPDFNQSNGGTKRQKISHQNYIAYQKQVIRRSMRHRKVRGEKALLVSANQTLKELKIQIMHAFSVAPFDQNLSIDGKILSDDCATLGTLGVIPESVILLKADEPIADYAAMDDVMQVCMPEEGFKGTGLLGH
# UniProt Q629K1, sequence (Q629K1 whole entry, looked up): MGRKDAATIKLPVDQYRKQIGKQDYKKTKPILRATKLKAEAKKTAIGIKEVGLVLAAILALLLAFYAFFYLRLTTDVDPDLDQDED
# UniProt Q96ET8, sequence (Q96ET8 whole entry, looked up): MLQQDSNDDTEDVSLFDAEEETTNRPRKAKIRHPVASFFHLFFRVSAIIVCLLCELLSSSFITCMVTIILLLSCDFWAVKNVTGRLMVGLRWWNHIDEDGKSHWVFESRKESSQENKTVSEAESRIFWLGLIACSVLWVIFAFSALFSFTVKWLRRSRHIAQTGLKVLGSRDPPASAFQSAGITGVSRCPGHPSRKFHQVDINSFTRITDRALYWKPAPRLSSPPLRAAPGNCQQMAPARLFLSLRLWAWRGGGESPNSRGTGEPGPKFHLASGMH
# UniProt Q86TN4, sequence (Q86TN4 whole entry, looked up): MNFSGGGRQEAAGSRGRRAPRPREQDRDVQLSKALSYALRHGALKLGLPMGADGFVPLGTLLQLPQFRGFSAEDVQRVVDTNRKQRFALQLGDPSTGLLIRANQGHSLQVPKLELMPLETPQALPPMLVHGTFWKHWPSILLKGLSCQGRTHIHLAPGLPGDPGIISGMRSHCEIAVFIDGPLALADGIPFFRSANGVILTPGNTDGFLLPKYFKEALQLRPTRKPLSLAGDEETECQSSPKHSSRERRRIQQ
# UniProt Q9HCN3, sequence (Q9HCN3 whole entry, looked up): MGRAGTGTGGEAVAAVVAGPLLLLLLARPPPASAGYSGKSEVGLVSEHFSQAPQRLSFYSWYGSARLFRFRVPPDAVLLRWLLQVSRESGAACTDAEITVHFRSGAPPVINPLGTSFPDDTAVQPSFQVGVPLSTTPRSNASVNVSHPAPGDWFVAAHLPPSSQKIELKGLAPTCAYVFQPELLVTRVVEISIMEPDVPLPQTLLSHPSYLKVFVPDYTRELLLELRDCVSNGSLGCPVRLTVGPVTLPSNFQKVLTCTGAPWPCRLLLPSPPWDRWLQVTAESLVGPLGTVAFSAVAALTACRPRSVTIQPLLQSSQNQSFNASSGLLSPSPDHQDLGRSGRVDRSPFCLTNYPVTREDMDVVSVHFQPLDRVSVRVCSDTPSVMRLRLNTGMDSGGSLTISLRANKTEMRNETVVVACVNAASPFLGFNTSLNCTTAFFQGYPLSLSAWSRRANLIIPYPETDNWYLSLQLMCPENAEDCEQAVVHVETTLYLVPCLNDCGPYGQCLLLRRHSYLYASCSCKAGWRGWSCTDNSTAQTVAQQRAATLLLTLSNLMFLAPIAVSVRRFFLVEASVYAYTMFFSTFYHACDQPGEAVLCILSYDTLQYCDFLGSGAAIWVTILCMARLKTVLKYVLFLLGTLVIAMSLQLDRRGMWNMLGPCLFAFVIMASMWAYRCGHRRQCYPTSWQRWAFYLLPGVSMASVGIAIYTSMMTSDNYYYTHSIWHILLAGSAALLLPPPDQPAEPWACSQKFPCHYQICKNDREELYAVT
# UniProt Q9BQB6, sequence (Q9BQB6 whole entry, looked up): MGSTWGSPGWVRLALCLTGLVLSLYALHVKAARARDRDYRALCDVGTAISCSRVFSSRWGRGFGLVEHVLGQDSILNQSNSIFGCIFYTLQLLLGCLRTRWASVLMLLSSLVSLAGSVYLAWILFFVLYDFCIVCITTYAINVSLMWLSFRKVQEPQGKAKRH
Target,log2 fold change [1],log2 fold change [2],log2 fold change [3],log2 fold change [4],log2 fold change [5],log2 fold change [6],log2 fold change [7],log2 fold change [8],log2 fold change [9],log2 fold change [10]
ULBP1 (UniProt Q9BZM6),-0.017,0.011,0.231,0.044,0.021,-0.083,0.037,-0.073,0.078,–
UBE2D1 (UniProt P51668),0.098,0.071,–,0.068,0.057,0.01,-0.096,0.022,-0.162,0.023
VKORC1 (UniProt Q9BQB6),0.048,-0.048,–,-0.019,0.175,0.044,0.151,-0.049,0.005,0.113
WARS1 (UniProt G3V277),0.183,-0.032,–,-0.076,0.25,–,-0.014,0.141,-0.008,0.036
UBE3B (UniProt Q7Z3V4),–,0.018,0.08,–,0.121,0.064,-0.043,0.395,0.16,0.135
XRCC1 (UniProt P18887),0.036,-0.392,0.04,0.046,0.304,-0.035,0.042,0.043,0.117,–
TRPT1 isoform 4 (UniProt Q86TN4),0.021,0.065,–,-0.08,0.021,0.043,-0.062,–,–,–
UBXN10 (UniProt Q96LJ8),-0.036,–,0.004,0.048,–,-0.077,–,-0.101,0.128,-0.068
TVP23C (UniProt Q96ET8),-0.025,0.053,–,-0.021,0.062,–,-0.098,0.066,-0.031,–
TOM1L2 (UniProt Q6ZVM7),-0.048,0.06,0.043,0.013,0.025,–,-0.026,–,–,–
TTC26,–,–,–,–,–,-0.005,–,0.09,-0.062,0.001
TRIQK (UniProt Q629K1),–,–,-0.023,–,–,-0.077,–,-0.003,0.097,0.046
WDR4 isoform 3 (UniProt P57081),–,–,-0.144,–,–,–,–,–,–,0.045
UBAP2L (UniProt F8W726),0.019,–,–,0.004,–,–,–,0,0.124,-0.019
TRIM23 (UniProt P36406),0.006,–,–,0.075,–,0.061,–,-0.202,0.161,-0.096
WDR75 (UniProt Q8IWA0),–,-0.256,-0.592,–,0.306,-0.063,0.042,-0.193,0.021,0.091
WARS1 (UniProt G3V339),–,–,-0.023,–,–,–,–,–,–,–
WARS1 (UniProt G3V5U1),–,–,-0.233,–,–,–,–,–,–,0.187
TXNRD1 isoform 7 (UniProt Q16881),0.107,–,0.1,-0.193,–,–,–,–,–,0.199

Target,log2 fold change [1],log2 fold change [2],log2 fold change [3],log2 fold change [4],log2 fold change [5],log2 fold change [6],log2 fold change [7],log2 fold change [8],log2 fold change [9],log2 fold change [10]
TMEM8A (UniProt Q9HCN3),0.046,–,–,-0.001,–,0.124,–,-0.014,0.011,0.02
UTP20 (UniProt O75691),-0.082,–,0.053,-0.321,–,–,–,0.061,0.04,–
UBXN8 (UniProt O00124),–,0.056,0.147,–,0.141,-0.149,-0.036,0.167,-0.019,-0.41
XAB2 (UniProt Q9HCS7),–,–,-0.223,–,–,0.075,–,–,–,–
"WDR46, A0A0G2JJL1",-0.273,–,-0.741,-0.011,–,–,–,0.279,0.114,0.027
USP48 (UniProt Q86UV5),0.228,–,–,-0.112,–,–,–,–,–,0.007
TUBA4A (UniProt C9JJQ8),–,–,–,–,–,–,–,0.142,-0.036,0.004
WARS1 (UniProt G3V227),–,-0.08,0.018,–,-0.159,–,-0.178,0.098,-0.089,0.093
TUT4 (UniProt Q5TAX3),0.077,–,-0.231,0.005,–,0.08,–,-0.015,-0.129,-0.011
TRIM5 (UniProt Q9C035),-0.061,0.075,0.111,0.162,0.012,-0.182,0.019,-0.077,-0.01,–
TMEM184C (UniProt Q9NVA4),–,0.04,-0.055,–,-0.05,-0.047,-0.009,-0.092,-0.059,-0.027
TXNL4B (UniProt Q9NX01),0.018,0.007,–,-0.001,0.088,0.008,0.041,-0.005,-0.016,0.221
TOM1 (UniProt O60784),0.082,–,0.193,-0.037,–,–,–,0.022,-0.097,0.186
TRIM44 (UniProt Q96DX7),0.022,0.1,–,0.025,0.028,-0.061,-0.037,-0.023,-0.014,0.087
WARS1 (UniProt G3V3P2),–,–,–,–,–,–,–,–,–,0.155
UNC119B (UniProt A6NIH7),0,0.124,–,0.316,0.031,0.472 (active),0.005,-0.012,0.454 (active),0.001
UBIAD1 (UniProt Q9Y5Z9),0.101,-0.052,–,0.04,0.194,0.259,0.297 (active),0,0.094,-0.036
U2AF1L5 (UniProt P0DN76),1.29 (active),0.031,–,0.022,-0.159,–,-0.005,0.153,-0.207,0.096
TSPAN13 (UniProt O95857),0.017,–,-0.058,0.061,–,-0.02,–,0.065,0.143,0.075
